TRPV1 PAM – enhances activation of the human vanilloid receptor TRPV1; Q8NER1; TRPV1-expressing cells, Fluo-8 calcium influx, capsaicin EC20 potentiation; potentiation, % at 8.33 µM; 0.02% of 320,000 active; in the data active = potentiation above about 80%; inconclusive = between about 30% and that limit
Target sequence (Q8NER1 whole entry, looked up): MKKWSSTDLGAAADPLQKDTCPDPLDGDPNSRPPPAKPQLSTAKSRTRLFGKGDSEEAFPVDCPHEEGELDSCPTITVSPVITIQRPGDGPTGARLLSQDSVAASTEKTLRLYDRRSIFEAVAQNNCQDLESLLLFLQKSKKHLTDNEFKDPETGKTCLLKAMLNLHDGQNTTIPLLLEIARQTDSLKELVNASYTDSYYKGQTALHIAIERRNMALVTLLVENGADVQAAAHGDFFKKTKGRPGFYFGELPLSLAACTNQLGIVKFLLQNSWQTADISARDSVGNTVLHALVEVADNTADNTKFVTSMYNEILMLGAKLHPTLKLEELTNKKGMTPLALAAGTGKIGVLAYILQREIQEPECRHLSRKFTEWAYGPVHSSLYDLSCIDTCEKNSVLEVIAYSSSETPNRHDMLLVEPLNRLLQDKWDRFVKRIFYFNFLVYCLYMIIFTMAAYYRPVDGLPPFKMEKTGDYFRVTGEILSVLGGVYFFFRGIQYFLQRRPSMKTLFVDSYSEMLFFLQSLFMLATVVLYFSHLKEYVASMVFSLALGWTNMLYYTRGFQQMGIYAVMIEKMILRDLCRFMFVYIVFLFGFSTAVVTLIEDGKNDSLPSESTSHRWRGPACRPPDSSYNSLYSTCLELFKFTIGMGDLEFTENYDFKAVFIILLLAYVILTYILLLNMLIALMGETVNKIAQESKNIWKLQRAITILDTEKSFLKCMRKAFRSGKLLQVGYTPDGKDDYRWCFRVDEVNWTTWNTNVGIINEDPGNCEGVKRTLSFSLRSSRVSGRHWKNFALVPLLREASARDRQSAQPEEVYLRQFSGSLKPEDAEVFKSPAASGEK
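Fluo-8 calcium influx in TRPV1-expressing cells, kinetic read (ex 480/em 520 nm). Compound added and read 3 min for agonist activity, followed by capsaicin at EC20 final and 2 min further read for enhancement.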
A-T KAP1 phos – potential ataxia-telangiectasia treatment. F2112 A-T fibroblasts, KAP-1 phosphorylation AlphaLISA; neocarzinostatin DNA damage 30 min before lysis. Potency, µM (doses to about 57.5 µM), usual class: activators. 0.19% of 320,000 active; note: nearly all actives have a fitted effect of over 45% in size
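ATM-like activity read as KAP-1 phosphorylation via AlphaLISA donor/acceptor antibody pairs after lysis and 6 hr at 25C. Cells were ATM-null patient fibroblasts (F2112, hTERT), dosed 60 min, then exposed to the DSB inducer NCS for 30 min.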
TSG101-PTAP inh – blocks PTAP/TSG101 interaction to inhibit HIV-1 budding; Q99816; Fluorescence polarization, FITC-PTAP peptide / Tsg101 binding; Potency, µM (doses to about 115 µM), usual class: inhibitors; 340,000 tested, under 10 active; active = well fitted inhibition curve with a large enough effect in the main read-out, with a control signal flat, not every such curve was filed as active; inconclusive = small, poorly fitted or top-dose-only effect, or effect the other way, or a change in a side signal; inactive = no such curve, though single readings can be large or run the other way
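Tsg101 binding domain (10 uM final) was mixed with compound and a FITC-labeled PTAP peptide (50 nM final) in HEPES pH 7.5 buffer with NaCl, Tween 20, EDTA and TCEP; fluorescence polarization was read after 20 min at r.t.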
S-ASM inh – blocks human secretory acid sphingomyelinase; P17405; placental ASM, HMU-PC fluorogenic substrate, 60 min; Potency, µM (series often up to 57.5 µM), hits mostly inhibitors; 0.006% of 340,000 active
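Human placenta-derived ASM enzyme was preincubated with compound for 10 minutes at room temperature, then given fluorogenic substrate HMU-PC0 (9 uM final) for 60 minutes at 37 °C; a pH 10 stop preceded fluorescence reading at Ex 386/Em 447 nm.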
TRPV1 ag – human TRPV1 agonism; Q8NER1; TRPV1-expressing cells, Fluo-8 calcium influx, agonist mode; activation, % at 8.33 µM; 0.19% of 320,000 active; in the data active = activation above about 80%; inconclusive = between about 30% and that limit
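Cells expressing TRPV1 were dye-loaded with Fluo-8 and read kinetically: 10 s baseline, 3 min after compound (agonist portion), then 2 min after EC20 capsaicin (allosteric enhancer portion). Calcium-bound dye fluorescence at 480/520 nm.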
Hits are given with their value; [ ] = remark or other dose. Most compounds without a hit are left out; they make up all but 0.37% or so of the library. Unless noted, calls come from the whole dose curve; as a rule, active = well fitted curve in the direction sought with a large enough effect; inconclusive = small, poorly fitted or top-dose-only effect, or another doubt; inactive = no such curve, though single readings can be large; an effect the other way counts as inactive or inconclusive.

N#CCC(=O)N/N=C/c1ccc(N2N=C(c3ccccc3)CC2c2ccccc2)cc1 (stereo not drawn) was read as TRPV1 PAM inconclusive, A-T KAP1 phos 31.6µM, TSG101-PTAP inh inactive, S-ASM inh inactive and TRPV1 ag inactive.
`CCOC(=O)c1ccc(NC(=O)N2CCN(C(=O)c3ccco3)CC2)cc1` gave TRPV1 PAM inactive, A-T KAP1 phos inactive, TSG101-PTAP inh inactive, S-ASM inh inactive and TRPV1 ag inactive.
`COc1ccc(S(=O)(=O)N2CCC(C(=O)NCC3CCCO3)CC2)cc1C` (stereo not drawn) gave TRPV1 PAM inactive, A-T KAP1 phos inactive, TSG101-PTAP inh inactive, S-ASM inh inactive and TRPV1 ag inactive.
`Cn1c2cc(B(O)O)sc2c2cnn(Cc3c(F)cccc3F)c(=O)c21` gave A-T KAP1 phos inactive.
`COc1cccc(OC)c1C(=O)NC(=O)Nc1c(C)cccc1C` gave TRPV1 PAM inactive, A-T KAP1 phos 3.5µM, TSG101-PTAP inh inactive, S-ASM inh inactive and TRPV1 ag inactive.
`O=C(C1=C[C@@H](c2ccccc2)C[C@@H](OCc2ccc(CO)cc2)O1)N1CCCCCCC1` gave TRPV1 PAM inactive, A-T KAP1 phos inactive, TSG101-PTAP inh inactive, S-ASM inh inactive and TRPV1 ag 88.2.
`CC(C)c1ccc(NC2CCCN(C(=O)c3ccco3)C2)cc1` (stereo not drawn) gave TRPV1 PAM inactive, A-T KAP1 phos inactive, TSG101-PTAP inh inactive, S-ASM inh inactive and TRPV1 ag 97.
`COCCN1C(=S)N[C@@H](c2ccccc2)C(C(=O)OC)=C1C` gave TRPV1 PAM inactive, A-T KAP1 phos inactive and TRPV1 ag inactive.
Screening CNC(=O)c1nc(C)c(C2(C)CC(c3ccccc3)=NO2)s1 (stereo not drawn) returned TRPV1 PAM inactive, A-T KAP1 phos inactive, TSG101-PTAP inh inactive, S-ASM inh inactive and TRPV1 ag inactive.
For Cc1ccc(NS(=O)(=O)c2ccccc2)c(C)c1 the results were TRPV1 PAM inactive and TRPV1 ag inactive.
`CCOC(=O)N1CCC(NC(=O)c2ccc3c(c2)sc2nc(-c4ccccc4)cn23)CC1` gave A-T KAP1 phos 20µM, TSG101-PTAP inh inactive and S-ASM inh inactive.
For COc1ccc(C2CC(c3ccccc3)=NN2c2ccc(/C=N/NC(=O)c3ccncc3)cc2)cc1 (stereo not drawn) the results were TRPV1 PAM inactive, A-T KAP1 phos inactive, TSG101-PTAP inh inactive, S-ASM inh inactive and TRPV1 ag inactive.
For Cc1n[nH]c(=O)n1-c1ccc(OC(F)(F)F)cc1 the results were TRPV1 PAM inactive, A-T KAP1 phos inactive, TSG101-PTAP inh inactive, S-ASM inh inactive and TRPV1 ag inactive.
For O=c1c2[nH]c3ccc(Cl)cc3c2ncn1CCN1CCCCC1 the results were A-T KAP1 phos 28.2µM, TSG101-PTAP inh inactive and S-ASM inh inactive.
`CC(=O)Oc1ccc(C(=O)Nc2ccc(C3(C#N)CCCC3)cc2)cc1` gave TRPV1 PAM 86, A-T KAP1 phos inactive, TSG101-PTAP inh inactive, S-ASM inh inactive and TRPV1 ag inactive.
`Cc1nc2ccccc2c(=O)n1NC(=O)C1CC1C` (stereo not drawn) gave TRPV1 PAM inactive, A-T KAP1 phos inactive, TSG101-PTAP inh inactive, S-ASM inh inactive and TRPV1 ag inactive.
`CN(Cc1ccc(Cl)c(Cl)c1)C(=O)CN1C(=O)NC2(CCCC2)C1=O` gave TRPV1 PAM inactive, A-T KAP1 phos inactive, TSG101-PTAP inh inactive, S-ASM inh inactive and TRPV1 ag inactive.
For Cc1cc2c(c(=O)n1Cc1ccccc1)C1O[C@](c3ccsc3)(Cc3ccccc31)O2 the results were TRPV1 PAM inactive, A-T KAP1 phos inactive[11.5 µM] and TRPV1 ag inconclusive.
Screening CC(C)c1ccc(NC2CCCN(C(=O)c3cc(C(C)C)[nH]n3)C2)cc1 (stereo not drawn) returned TRPV1 PAM inactive, A-T KAP1 phos inactive, TSG101-PTAP inh inactive, S-ASM inh inactive and TRPV1 ag inactive.
`NC(=O)C1CCN(C(=O)CCSCc2ccc(Cl)c(Cl)c2)CC1` gave TRPV1 PAM inactive, A-T KAP1 phos inactive, TSG101-PTAP inh inactive, S-ASM inh inactive and TRPV1 ag 88.0.
COC(=O)c1cc2c(s1)c1cnn(Cc3ccccc3F)c(=O)c1n2C was read as A-T KAP1 phos inactive.
Screening N#Cc1ccc2c(c1)C[C@]1(c3ccsc3)OC3=C(C(=O)OC4(CCCCC4)C3)C2O1 returned TRPV1 PAM inactive, A-T KAP1 phos inactive[11.5 µM] and TRPV1 ag inactive.
`CC(C)c1ccc(NC2CCCN(C(=O)c3ccnc(Cl)c3)C2)cc1` (stereo not drawn) gave TRPV1 PAM inactive, A-T KAP1 phos inactive, TSG101-PTAP inh inactive, S-ASM inh inactive and TRPV1 ag 91.
For O=C(Nc1ccc(N2CCCCCC2)cc1)c1cccc(S(=O)(=O)N2CCOCC2)c1 the results were TRPV1 PAM inactive, A-T KAP1 phos inactive, TSG101-PTAP inh inactive, S-ASM inh inactive and TRPV1 ag 87.
For Cc1cccc(NC(=O)c2ccc(S(=O)(=O)C(F)F)cc2)c1C the results were TRPV1 PAM inactive, A-T KAP1 phos inactive, TSG101-PTAP inh inactive, S-ASM inh inactive and TRPV1 ag 87.
Screening O=C(Nc1cccc(S(=O)(=O)N2CCOCC2)c1)c1cccc(S(=O)(=O)N2CCCCC2)c1 returned TRPV1 PAM inactive, A-T KAP1 phos inactive, TSG101-PTAP inh inactive, S-ASM inh inactive and TRPV1 ag inactive.
Screening CNC(=O)c1csc(-c2ccc(C)cc2)n1 returned TRPV1 PAM inactive, A-T KAP1 phos inactive, TSG101-PTAP inh inactive, S-ASM inh inactive and TRPV1 ag 80.5.
`COc1ccc(CNC(=O)C2(C)Cc3ccccc3C(=O)O2)cc1` (stereo not drawn) gave TRPV1 PAM inactive, A-T KAP1 phos inactive, TSG101-PTAP inh inactive, S-ASM inh inactive and TRPV1 ag inactive.
Screening Cn1c2ccccc2c(=O)c2cc(C#Cc3cccc(N)c3)ccc21 returned TRPV1 PAM inactive, A-T KAP1 phos inactive, TSG101-PTAP inh inactive, S-ASM inh inactive and TRPV1 ag inactive.
Screening Cc1cc2[nH]c(=O)c(=O)[nH]c2cc1S(=O)(=O)N1CCN(c2ccccc2F)CC1 returned TRPV1 PAM inactive, A-T KAP1 phos inactive, TSG101-PTAP inh inactive, S-ASM inh inactive and TRPV1 ag inactive.
For O=C1NC2(CCCCCC2)C(=O)N1Cc1ccc([N+](=O)[O-])cc1 the results were TRPV1 PAM inactive, A-T KAP1 phos inactive, TSG101-PTAP inh inactive, S-ASM inh inactive and TRPV1 ag inactive.
Screening C[C@]12CC[C@@H]3c4ccc(OC(=O)c5ccccc5)cc4CC[C@H]3[C@@H]1CC[C@@H]2O returned TRPV1 PAM inactive, A-T KAP1 phos 17.8µM, TSG101-PTAP inh inactive, S-ASM inh inactive and TRPV1 ag inactive.
Screening COc1ccc(/C=C2/CCOC2=O)cc1 returned TRPV1 PAM inactive, A-T KAP1 phos inactive, TSG101-PTAP inh inactive, S-ASM inh inactive and TRPV1 ag inactive.
